# Screening results deposited in PubChem BioAssay by National Center for Advancing Translational Sciences (NCATS).
# Tau ThT inhib – qHTS for Inhibitors of Tau Fibril Formation, Thioflavin T Binding | recombinant tau K18 P301L, heparin-induced fibrillization, ThT fluorescence | Potency, µM (series often up to 57.4 µM), for the others: at the highest dose activity, negative = inhibition, usual class: inhibitors | actives 2.1% (n = 270,000) | AID 1460, 2008; also: nearly all actives have a fitted effect of over 55% in size
# Target sequence (P10636 561-689 P618L limits assumed): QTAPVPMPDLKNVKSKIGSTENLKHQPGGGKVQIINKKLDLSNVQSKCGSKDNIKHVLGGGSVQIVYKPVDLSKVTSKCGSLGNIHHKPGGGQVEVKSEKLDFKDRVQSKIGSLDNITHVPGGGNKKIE
#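 Tau K18 P301L fragment (15 uM unlabeled plus 0.24 uM Alexa 594-labeled) in 100 mM sodium acetate pH 7 with compound, fibrillization induced by 20 uM heparin for 6 hr at 37 C. Thioflavin T (30 uM) added, fluorescence read after 1 hr (ex 450, em 510 nm).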
# Tau fibril FP – qHTS for Inhibitors of Tau Fibril Formation, Fluorescence Polarization. Microtubule-associated protein tau (Homo sapiens), P10636. K18 P301L tau heparin fibrillization, Alexa594 FP, 6 h. Potency, µM (doses to about 57.7 µM), for inactives: top-dose activity, negative = inhibition, usual class: inhibitors. actives 0.39% (n = 280,000); also: nearly all actives have a fitted effect of over 55% in size
#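 Recombinant K18 P301L […], labeled with Alexa 594 at 0.24 uM over 15 uM unlabeled; heparin inducer 20 uM final; 37 C, 6 hr; FP endpoint.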
# Tau fluor counter – Counterscreen qHTS for Inhibitors of Tau Fibril Formation, Fluorescence Polarization; tau K18 P301L (four-repeat tau fragment) Alexa594 fluorescence, heparin fibrillization; Potency, µM (doses to about 57.7 µM), for inactives: at the highest dose activity change, negative = decrease; actives 0.93% (n = 280,000); AID 1463, 2008; also: nearly all actives have a fitted effect of over 55% in size
#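 Human K18 P301L tau (15 uM unlabeled plus 0.24 uM Alexa 594-labeled, final) in 100 mM sodium acetate pH 7 was mixed with compound and 20 uM heparin and incubated 6 hr at 37 C.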
# TRb SRC2 PPI – qHTS for Inhibitors of the Interaction of Thyroid Hormone Receptor and Steroid Receptor Coregulator 2; Potency, µM (doses to about 106 µM), without a hit: at the highest dose activity change, negative = inhibition, hits mostly inhibitors; actives 0.065% (n = 280,000); AID 1469, 2008; TRbeta-SRC2 peptide binding, fluorescence polarization; receptor liganded with 1 µM T3;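 also: plate controls were bound peptide for no effect and peptide without receptor for full effect; nearly all actives have a fitted effect of over 50% in size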
# Target sequence (P10828 whole entry, looked up): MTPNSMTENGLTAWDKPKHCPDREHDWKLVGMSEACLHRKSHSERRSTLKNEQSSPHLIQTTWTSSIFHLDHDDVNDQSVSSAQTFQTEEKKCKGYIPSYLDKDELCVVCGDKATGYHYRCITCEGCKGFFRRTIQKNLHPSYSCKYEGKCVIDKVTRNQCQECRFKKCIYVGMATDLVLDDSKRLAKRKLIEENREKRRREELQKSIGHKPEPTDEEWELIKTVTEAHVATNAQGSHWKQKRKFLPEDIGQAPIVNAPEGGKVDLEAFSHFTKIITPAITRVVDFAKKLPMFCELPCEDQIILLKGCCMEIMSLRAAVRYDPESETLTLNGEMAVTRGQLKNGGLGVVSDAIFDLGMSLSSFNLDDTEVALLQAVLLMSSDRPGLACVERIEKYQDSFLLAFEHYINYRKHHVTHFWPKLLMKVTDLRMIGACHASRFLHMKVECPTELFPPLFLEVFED
#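 Assay buffer: 20 mM Tris-HCl, 100 mM NaCl, 10% glycerol, 1 mM EDTA, 0.01% NP-40, 1 mM DTT, 1 uM T3, 5% DMSO; TRb LBD 0.6 uM, Texas Red SRC2 20 nM; FP after 5 hr.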
# TexasRed fluor – Total Fluorescence Counterscreen for Inhibitors of the Interaction of Thyroid Hormone Receptor and Steroid Receptor Coregulator 2 | Potency, µM (titrated, usually from 106 µM), inactives show top-dose fluorescence change, negative = quenching | TRb/SRC2 Texas Red total fluorescence interference | actives 0.29% (n = 280,000); active = well fitted curve in either direction with a large enough effect; inconclusive = small, poorly fitted or top-dose-only effect
#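 Human TRβ ligand-binding domain (0.6 uM) and Texas Red SRC2 peptide (20 nM) in Tris buffer with 1 uM T3 and 5% DMSO were incubated with pinned compound for 5 hr at ambient temperature. Total fluorescence was computed as S + 2P (555/632 nm).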
# An asterisk follows results filed as active; ? = inconclusive; · = no result shown; [ ] = another dose, or the depositor's remark. The list is not random: actives were taken first. Their share in the collection is about 3%. Unless noted, calls follow the shape of the dose curve; as a rule, active = well fitted curve in the direction sought with a large enough effect; inconclusive = small, poorly fitted or top-dose-only effect, or another doubt; inactive = no such curve, though single readings can be large; an effect the other way counts as inactive or inconclusive. Unless noted, % is scaled to controls: 0 for no effect and ±100 for the full control effect; potency is read from the fitted curve at half-maximal effect.
SMILES,Tau ThT inhib,Tau fibril FP,Tau fluor counter,TRb SRC2 PPI,TexasRed fluor
Cn1c(=O)c2nc3ccc(NC(=O)C(F)(F)F)cc3nc2n(C)c1=O,10.8%,-1.3%,-6.3%,1.8%,10.9%
CCCCn1c(=O)c2oc3ccccc3c2n(Cc2ccc(OC)cc2)c1=O,2.1%,-1.8%,-8.8%,4.9%,0.4%
O=C(O)c1ccc(N/N=C/c2ccc(OC(=O)c3cccc(Cl)c3)cc2)cc1,12.6µM*,?,?,12.1%,-7.3%
COc1ccc(Nc2nc(N)c([N+](=O)[O-])c(N3CCOCC3)n2)cc1,?,10.2%,?,-3.8%,-4.3%
COC[C@@H](O)[C@@H](OC)[C@H](OC)[C@H](Cc1c(OC)cc(OC)cc1OC)OC,-4.8%,3.9%,-2.3%,-4.5%,0.2%
CC1=Nc2ccccc2/C1=C\c1nc(-c2ccc(F)cc2)oc1O,7.08µM*,?,10µM*[quencher],-22.9%,15.0%
COCCNC(=O)c1c[nH]c2ccc(S(=O)(=O)N3CCc4ccccc43)cc2c1=O,-0.5%,?,?,-5.3%,-1.8%
O=C(O)c1ccc2c(c1)C(=O)OC2=O,·,·,·,-2.6%[201 µM],-0.2%[201 µM]
CCc1cccc2cc(C(O)CNC(C)(C)C)oc12 (stereo unspecified),·,·,·,2.1%,-1.8%
CCOC(=O)c1ccc(N2CSC3=C(C#N)C(c4ccc(OC)cc4OC)CC(=O)N3C2)cc1 (stereo unspecified),25.1µM*,-7.2%,?,3.6%,-5.3%
CCOc1ccc(N(CC)S(=O)(=O)N2CCCC(C(=O)Nc3ccc(OC)c(OC)c3)C2)cc1 (stereo unspecified),-10.2%,?,-24.8%,3.1%,-4.6%
COC(=O)c1ccc(-c2ccc(C(c3c(C)[nH][nH]c3=O)c3c(C)[nH][nH]c3=O)o2)cc1,5.01µM*,?,-26.0%,-23.6%,-5.0%
O=C(O)c1cccc(N2C(=O)/C(=C/c3ccc([N+](=O)[O-])cc3)C=C2c2ccccc2)c1,6.31µM*,-9.4%,?,-6.9%,-4.7%
Nc1ccc2nn(-c3ccccc3)nc2c1,?,-1.7%,?,-3.3%,-0.9%
Cc1ccc(S(=O)(=O)Nc2cc3c(cc2NCc2ccccc2)n(C)c(=O)n3C)c(C)c1,17.8µM*,?,?,-4.8%,-0.3%
NC(N)=N/N=C/c1cccc([N+](=O)[O-])c1O,-1.8%,0.1%,-7.6%,-7.5%,-1.4%
O=S(=O)(NCCNC/C=C/c1ccc(Br)cc1)c1cccc2cnccc12,-5.1%,?,-24.0%,-6.1%,-2.2%
CN(C)c1ccc(/C=N/NC(=O)c2nonc2N)cc1[N+](=O)[O-],15.8µM*,-0.2%,-18.5%,-0.8%,-17.9%
COc1cc(OC)c2c(-c3cccc(-c4ccc(O)cc4)c3)cc(=O)oc2c1,?,?,22.4µM*[quencher],2.7%,-1.9%
Cc1cc(O)c(C=O)c2c1C(=O)Oc1c(C)c(O)c3c(c1O2)C(O)OC3=O (stereo unspecified),7.94µM*,?,?,4.9%,-5.7%
CCCC[n+]1ccn(C2=C([O-])c3ccccc3C(=O)/C2=N\S(=O)(=O)c2ccc(Cl)cc2)c1,11.2µM*,?,?,-1.9%,-2.5%
COC(=O)C1=C(C(=O)OC)C(c2ccccc2O)c2sc(=O)[nH]c2S1 (stereo unspecified),25.1µM*,3.1%,-20.2%,-0.2%,-1.1%
O=Cc1ccccc1Cl,·,·,·,1.0%,-1.9%
CCc1c2c(nc3cccc(SC)c13)COC2,?,9.5%,-10.7%,3.1%,-2.9%
Cc1nn(-c2ccccc2)c(N)c1C1(O)C(=O)N(C(C)C)c2ccccc21 (stereo unspecified),-11.8%,-6.7%,-13.3%,-2.3%,1.8%
SMILES,Tau ThT inhib,Tau fibril FP,Tau fluor counter,TRb SRC2 PPI,TexasRed fluor
Cc1cc2c(NC(=O)Nc3ccc(C(F)(F)F)cc3)cccc2nn1,?,28.2µM*,?,-6.7%,3.6%
COC(=O)[C@H]1[C@H]2C[C@@H]3c4[nH]c5cc(OC)ccc5c4CCN3C[C@H]2C[C@@H](OC(=O)c2cc(OC)c(OC)c(OC)c2)[C@@H]1OC,?,6.6%,12.6µM*[quencher],5.6%,3.7%
COc1ccccc1N1C(=O)CC(Nc2ccc(N3CCOCC3)cc2)C1=O (stereo unspecified),28.2µM*,-7.2%,-20.0%,-14.4%,10.7%
O=C(/C=C/c1ccc(O)cc1)OC[C@H]1O[C@@H](Oc2c(-c3ccc(O)cc3)oc3cc(O)cc(O)c3c2=O)[C@H](O)[C@@H](O)[C@@H]1O,·,·,·,10.0%,-4.4%
COc1cc(Nc2nc(SCc3ccccc3F)nc3ccccc23)cc(OC)c1,?,7.08µM*,?,10.7%,-1.7%
CCC1=C/C(=C/N(C)c2ccccc2)C(=O)S1,25.1µM*,?,?,-6.0%,0.1%
COC(=O)/C=C/c1cc(O)ccc1O,?,-12.2%,-26.9%,8.1%,-4.5%
Cc1ccc(C)c(N2CCN(C(=O)c3cc(C)nc4c3c(C)nn4-c3cccc(F)c3)CC2)c1,-10.9%,-2.2%,-14.9%,3.0%,6.3%
Cc1ccc(C(C)C)c(OCCCn2c(=O)oc3ccc(C)cc32)c1,-12.7%,2.1%,-11.4%,2.5%,-9.2%
FC(F)(F)c1nc2ccccc2nc1N/N=C\c1ccccc1,14.1µM*,0.6%,?,-0.8%,-7.0%
COc1ccc(NC(=O)Nc2ccc(N3CCOCC3)c3nonc23)c(OC)c1,?,-9.5%,-20.8%,-17.3%,-0.8%
CC(C)C[C@@H](CC(=O)N[C@@H](CCCN)CC(=O)N[C@@H]1CCNC[C@H]1C(=O)N[C@H](CC(=O)N[C@@H](CCC(=O)O)CC(=O)O)CC(C)C)NC(=O)[C@@H]1CNCC[C@H]1N,-7.5%,-12.9%,-0.7%,-1.6%,-0.7%
CCCCc1nc2c(c3c1C[C@H](C)OC3)CN(C(=O)c1ccco1)CC2,-2.3%[11.5 µM],0.7%[11.6 µM],-5.1%[11.6 µM],-4.3%[11.2 µM],-4.1%[11.2 µM]
O=C(NC1CC1)c1sc2cc([N+](=O)[O-])ccc2c1Cl,?,4.9%,-14.8%,1.4%,5.1%
CCOC(=O)C1=C(C)NC(=O)CC1c1cc2c(cc1[N+](=O)[O-])OCO2 (stereo unspecified),22.4µM*,?,?,?,?
CC(=O)c1ccc(NC(=O)CCCN2C(=O)/C(=C/C(C)=C/c3ccccc3)SC2=S)cc1,?,-0.3%,?,1.3%,-4.9%
Cc1cc(N=Nc2c(O)c3ccccc3[nH]c2=O)ccc1N=Nc1ccc(C(=O)N(C)C)cc1,2.24µM*,-8.5%,?,-2.9%,-4.2%
